TGFb SMAD3 inh = qHTS for Inhibitors of TGF-b. HepG2 CAGA-GFP TGF-b/SMAD3 reporter, GFP fluorescence, 18 h; TGF-beta stimulated, 500 pg/mL final. Potency, µM (series often up to 46.1 µM), for the others: at the top dose activity, negative = inhibition, usual class: inhibitors. actives 1.2% (n = 410,000); also: % is scaled to controls: 0 for no effect and ±100 for the full control effect; nearly all actives have a fitted effect of over 65% in size
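HEPG2 CAGA-GFP reporter cells (1000/well, DMEM with 1% FBS) received compounds, then recombinant TGF-beta at 500 pg/mL final for 18 hours at 37 degrees C. Per-cell GFP summed per well was normalised to unstimulated and stimulated DMSO controls before curve fitting.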
S2 tox = Viability Counterscreen for Primary qHTS for Inhibitors of ATXN expression | S2 cells (HEK-293 line with an ATXN2-luciferase reporter) viability, CellTiter-Fluor protease fluorescence, 24 h | Potency, µM (highest dose often 56.7 µM), usual class: cytotoxic | actives 0.49% (n = 400,000) | AID 651635, 2014; also: nearly all actives have a fitted effect of over 40% in size
TDP1 cell noCPT = qHTS for Inhibitors of human tyrosyl-DNA phosphodiesterase 1 (TDP1): qHTS in cells in absence of CPT. AID 686978, 2013. DT40 Tdp1-/- hTDP1 cells, no CPT, ATP luminescence, 48 h. actives 15% (n = 420,000). Potency, µM (highest dose often 46.2 µM), without a hit: at the highest dose activity change, negative = growth inhibition, hits mostly inhibitors; also: % is scaled to controls: 0 for no effect and ±100 for the full control effect; nearly all actives have a fitted effect of over 55% in size
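A cellular qHTS used chicken DT40 cells lacking endogenous Tdp1 but carrying stably transfected human TDP1. Compounds were applied without camptothecin, and cell growth kinetics were judged by ATP-dependent luminescence after ≥48 hr.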
ATXN2 expr inh = Primary qHTS for Inhibitors of ATXN expression; HEK-293 ATXN2-luciferase reporter, luminescence, 24 h; Potency, µM (doses to about 57 µM), inactives show top-dose activity change, negative = inhibition, actives largely listed as inhibitors; actives 0.72% (n = 360,000); AID 1745845, 2022; also: % is scaled to controls: 0 for no effect and ±100 for the full control effect; nearly all actives have a fitted effect of over 55% in size
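qHTS (up to 57 uM final) was run with 24 h compound exposure of reporter cells at 37 °C. Each well was multiplexed: SteadyGlo luminescence measured ATXN2-luciferase expression after a fluorogenic Gly-Phe-AFC viability readout (25 uM final).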
HepG2 tox = qHTS for Inhibitors of TGF-b: Cytotox Counterscreen; HepG2 CAGA-GFP viability, ATP luminescence, 18 h; Potency, µM (doses to about 46.1 µM), inactives show at the highest dose activity change, negative = cytotoxicity, actives largely listed as cytotoxic; AID 588856, 2011; actives 0.76% (n = 410,000)
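HepG2 CAGA-GFP cells (1000/well, DMEM with 1% FBS) received compound, then TGF-beta at 500 pg/mL final, and were incubated 18 hours at 37 degrees C. Viability was read by CellTiter-Glo luminescence. Media-only wells were set as complete cell-killing and DMSO as no toxicity.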
TDP1 cell CPT = qHTS for Inhibitors of human tyrosyl-DNA phosphodiesterase 1 (TDP1): qHTS in cells in presence of CPT; chicken DT40 Tdp1-/-;hTDP1 cells + 20 nM CPT, ATP luminescence, 48 h; Potency, µM (highest dose often 46.2 µM), inactives show at the highest dose activity change, negative = growth inhibition, hits mostly inhibitors; actives 12% (n = 420,000); AID 686979, 2013; also: % is scaled to controls: 0 for no effect and ±100 for the full control effect; nearly all actives have a fitted effect of over 55% in size
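Chicken DT40 Tdp1-/- cells stably complemented with human TDP1 were seeded at 400 cells/well in medium containing 20 nM camptothecin, exposed to pin-transferred compounds, and grown at 37 °C for at least 48 hr. Viability was read as ATP luminescence.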
* marks the source's active call; other numbers are inactive results; i = inactive; u = inconclusive; x = no result shown. In the library only some 17% were active in any assay of this set; here they are far more common. Calls follow the shape of the dose curve; as a rule, active = well fitted curve in the direction sought with a large enough effect; inconclusive = small, poorly fitted or top-dose-only effect, or another doubt; inactive = no such curve, though single readings can be large; an effect the other way counts as inactive or inconclusive. Potency is read from the fitted curve at half-maximal effect.

SMILES | TGFb SMAD3 inh | S2 tox | TDP1 cell noCPT | ATXN2 expr inh | HepG2 tox | TDP1 cell CPT
CC(NC(=O)COc1ccccc1)C(=O)NCc1ccccc1Cl (centres undefined) | 2% | i | -2% | 8% | 4% | 0%
Cc1ccc(NC(=O)C2CCCN(c3nnc(-n4c(C)ccc4C)s3)C2)c(C)c1 (centres undefined) | x | x | 16µM* | x | -31% | u
O=C(Nc1ccc(Oc2c(F)c(F)c(F)c(F)c2F)cc1)OC1CCN2Cc3ccccc3N=C12 (centres undefined) | 10µM* | u | 2.3µM* | u | 10µM* | 5.2µM*
Cc1ccc2oc(=O)c3cc(C(=O)Nc4ccc(C)c(F)c4)sc3c2c1 | -2% | i | -5% | 3% | 11% | 4%
CN1CCN(C(=O)Cn2c(=O)oc3cc(S(=O)(=O)NCc4ccccc4)ccc32)CC1 | -15% | i | -26% | -5% | -28% | u
O=C(OCC(=O)N1CCc2ccccc21)[C@@H]1CC(O)CN1S(=O)(=O)c1ccccc1[N+](=O)[O-] (some centres undefined) | 0% | i | 18µM* | -22% | -23% | 21µM*
CCCn1nc(C(=O)Nc2ccc(-n3cnnn3)cc2)c2ccccc2c1=O | 0% | i | 12µM* | -6% | -4% | u
CCOC(=O)c1c(NC(=O)Cn2cnc([N+](=O)[O-])n2)sc(C)c1C | 0% | i | u | -3% | -11% | -24%
CCCCNC(=O)c1nn2c(C(F)(F)F)cc(-c3ccc(OC)cc3)nc2c1Br | 4% | i | u | -4% | -18% | 23µM*
COC(CN(C(=O)CCl)C(C(=O)NC1CCCCC1)c1ccc(C)cc1)OC (centres undefined) | 2% | u | 13µM* | 3% | 0% | 16µM*
CCCCSCCCNC(=O)c1cn(CC)c2ccc(S(=O)(=O)N(C)C3CCCCC3)cc2c1=O | 2% | i | 16µM* | 0% | -3% | u
CN1CCN(c2ccc(NC(=O)c3ccc(-c4ccc(Br)cc4)o3)cc2)CC1 | u | u | 29µM* | u | 22µM* | u
COc1cc(COCC(O)CN2CCN(CCN3C(=O)c4cccc5cccc(c45)C3=O)CC2)cc(OC)c1OC (centres undefined) | u | i | 12µM* | -18% | -57% | 18µM*
O=C(c1ccoc1)N1CCN(c2cc(-c3ccncc3)nc3cc(-c4cccc(Cl)c4)nn23)CC1 | 22% | i | 5.8µM* | -22% | 5% | 13µM*
O=C(NCc1ccccc1CN1CCCC1)c1ccc(Cl)c(S(=O)(=O)N2CCCC2)c1 | 20% | i | u | -12% | -24% | u
CCCCSc1nc2ccc(Nc3nc(N4CCOCC4)nc(N4CCOCC4)n3)cc2s1 | -9% | i | 21µM* | -7% | 0% | u
CCC(C)C1Nc2ccc(C(=O)NCCc3ccc(OC)c(OC)c3)cc2NC1=O (centres undefined) | -1% | i | u | -16% | 6% | 16µM*
O=C(CSC1=NCCN1)NC12CC3CC(CC(C3)C1)C2 | u | i | 15µM* | -14% | -31% | 26µM*
O=C(NC1CC1)c1sc2cc(F)ccc2c1Cl | -10% | i | u | x | -33% | -10%
O=C(O)c1ccc(O)c2ncccc12 | -16% | i | x | 19% | -15% | x
O=C(NCc1ccccc1F)c1ccc2c(c1)OCO2 | 0% | i | -18% | 11% | 4% | 9%
O=C(c1c[nH]c(C(=O)C(Cl)(Cl)Cl)c1)c1c(F)cccc1F | -13% | i | 21µM* | 0% | -2% | u
CC(C)[C@H](CO)Nc1nc(Nc2ccc(Cl)c(C(=O)O)c2)c2ncn(C(C)C)c2n1 | 0% | i | -4% | -8% | -3% | 1%
Cc1ccc(-c2csc(NCCn3c(-c4ccncc4)nc4ccccc43)n2)cc1 | u | i | 23µM* | u | -20% | u
COc1ccc(-n2ccnc(NCc3ccccc3OC)c2=O)cc1 | -2% | i | u | 8% | -10% | u
SMILES | TGFb SMAD3 inh | S2 tox | TDP1 cell noCPT | ATXN2 expr inh | HepG2 tox | TDP1 cell CPT
Cc1c(Cl)cccc1NC(=O)CCn1nc(C)c2c(C)n(-c3ccccc3)nc2c1=O | 0% | i | 12% | 1% | -11% | -13%
CN(C)C(CNC(=O)c1cccc(C(F)(F)F)c1)c1ccco1 (centres undefined) | 26% | i | -15% | 2% | -14% | -5%
CCc1ccc(-n2c(C)cc(/C=N/NC(=O)c3ccncc3)c2C)cc1 | u | i | u | -19% | -26% | 13µM*
CCOC(=O)NC(=O)/C(C#N)=C(/C)N(C)C | -1% | i | 19% | 5% | 2% | -1%
COc1cccc2[nH]c3c(N4CCc5ccccc5C4)ncnc3c12 | 19% | i | 21µM* | -35% | 0% | u
O=C(N/N=C\c1c(O)ccc2ccccc12)c1ccc(S(=O)(=O)N2CCCCC2)cc1 | 0% | x | 3.7µM* | 0.53µM* | 19% | 3.3µM*
C/C(=N/NC(=O)c1ccc2c(c1)OCO2)c1cccc([N+](=O)[O-])c1 | 20% | i | 2% | 13% | -2% | -9%
CCc1cc(=O)[nH]c(SCc2nc(-c3ccccc3C)no2)n1 | u | x | u | x | -23% | u
CCCCN(Cc1ccccc1)S(=O)(=O)c1ccc2c(c1)CC(C)N2C(=O)CC (centres undefined) | u | i | u | 5% | -28% | 23µM*
O=C(c1ccc2c(c1)N(Cc1ccccc1F)C(=O)c1ccccc1S2(=O)=O)N1CCN(c2ccccn2)CC1 | 0% | i | 21µM* | -2% | 1% | 26µM*

Source: PubChem
